From PubChem BioAssay (NCI)
Compounds without any hit were thinned out: in the full panel of roughly 79,000, 15% have a hit. Calls of active or inactive are those of the source. Rule as the data show it: active = growth inhibition above about 70%; inactive = the rest.

What was measured:
[1] = NCI Yeast Anticancer Drug Screen. Data for the mec2-1 strain (AID 157); settings: S. cerevisiae mec2-1 strain, stronger effect = higher value
In short: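 Mutant yeast (mec2-1) grown with compound; growth inhibition relative to vehicle control reported.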

[2] = NCI Yeast Anticancer Drug Screen. Data for the sgs1 mgt1 strain (AID 161);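 also: 0% = growth of cultures given vehicle only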; settings: S. cerevisiae sgs1 mgt1 strain, stronger effect = higher value
In short: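 This yeast growth screen uses a strain with defined DNA-repair lesions; compound-treated growth is compared with vehicle-treated growth.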

[3] = NCI Yeast Anticancer Drug Screen. Data for the cln2 rad14 strain (AID 165);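 also: 0% = growth equal to vehicle treated cultures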; settings: S. cerevisiae cln2 rad14 strain, stronger effect = higher value
In short: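 Readout is yeast growth inhibition versus vehicle-treated controls, using a strain with cln2 and rad14 alterations exposed to compound.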

[4] = NCI Yeast Anticancer Drug Screen. Data for the bub3 strain (AID 167); settings: S. cerevisiae bub3 mutant strain, stronger effect = higher value
In short: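 Part of a panel of yeast mutants defective in DNA damage repair or cell cycle regulation. Each strain is grown with compound, and inhibition is calculated relative to solvent-treated cultures.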

[5] = NCI Yeast Anticancer Drug Screen. Data for the wt2 strain (AID 169);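 also: 0% = growth of vehicle-treated yeast cultures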; settings: S. cerevisiae wt2 strain growth inhibition, stronger effect = higher value
In short: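 Against vehicle-treated controls, the growth of yeast exposed to each compound was compared, and the inhibition was recorded.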

[6] = NCI Yeast Anticancer Drug Screen. Data for the mlh1 strain (AID 171);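 also: 0% = growth of vehicle-treated control cultures of the same strain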; settings: S. cerevisiae mlh1 strain growth inhibition, stronger effect = higher value
In short: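 Measured: yeast growth. Reference: vehicle-treated controls. Organism: strain with a defined alteration affecting DNA damage repair or cell cycle control, treated with compound.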

[7] = NCI Yeast Anticancer Drug Screen. Data for the sgs1 strain (AID 173);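 also: 0% = growth of vehicle-only control cultures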; settings: S. cerevisiae sgs1 mutant, stronger effect = higher value
In short: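 Each compound was added to cultures of the altered yeast strain. Growth was recorded, and inhibition was derived by comparison with vehicle controls.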

[8] = NCI Yeast Anticancer Drug Screen. Data for the mlh1 rad18 strain (AID 175); settings: S. cerevisiae mlh1 rad18 strain growth inhibition, stronger effect = higher value
In short: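 Genetically defined yeast (DNA repair-deficient) exposed to compounds; growth inhibition determined relative to vehicle.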

[9] = NCI Yeast Anticancer Drug Screen. Data for the rad18 strain (AID 177); settings: S. cerevisiae rad18 mutant growth inhibition, stronger effect = higher value
In short: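 Vehicle-treated cultures served as the baseline for scoring compound-induced growth inhibition in DNA-repair-mutant yeast.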

[10] = NCI Yeast Anticancer Drug Screen. Data for the rad52 strain (AID 147);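 also: 0% = growth of vehicle-treated control cultures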; settings: S. cerevisiae rad52 mutant growth inhibition, stronger effect = higher value
In short: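 The repair-mutant yeast strain was incubated with compounds, then growth was read and inhibition derived relative to vehicle.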

[11] = NCI Yeast Anticancer Drug Screen. Data for the wt1 strain (AID 149);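 also: 0% = growth of vehicle-treated wt1 cultures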; settings: S. cerevisiae wt1 strain (SPY 50644) growth inhibition, stronger effect = higher value
In short: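 The wt1 strain was treated with compounds, and growth was compared with vehicle-treated cultures to give inhibition.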

[12] = NCI Yeast Anticancer Drug Screen. Data for the rad50EPP+ strain (AID 151);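 also: 0% = growth of vehicle-treated control cultures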; settings: S. cerevisiae rad50 mutant strain, stronger effect = higher value
In short: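 Vehicle-normalised growth inhibition; rad50EPP+ yeast strain, altered in DNA damage repair, compound-treated.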

[13] = NCI Yeast Anticancer Drug Screen. Data for the mgt1 strain (AID 153); settings: S. cerevisiae mgt1 mutant growth inhibition, stronger effect = higher value
In short: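 Vehicle-normalized growth inhibition is determined in mgt1 yeast, a strain selected for a defined alteration in DNA repair or cell cycle control.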

[14] = NCI Yeast Anticancer Drug Screen. Data for the rad50 strain (AID 155);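 also: 0% = growth of vehicle-only cultures of the same strain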; settings: S. cerevisiae rad50 strain growth inhibition, stronger effect = higher value
In short: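 Cells are treated with compound, grown, and their growth is then scored against vehicle-only cultures of the same repair-deficient yeast strain.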

[15] = NCI Yeast Anticancer Drug Screen. Data for the rad14 strain (AID 159);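 also: 0% = growth of vehicle-treated control cultures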; settings: S. cerevisiae rad14 strain growth inhibition, stronger effect = higher value
In short: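 Readout: yeast growth inhibition, referenced to vehicle-only cultures. Strain bears a defined alteration in DNA damage repair.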

[16] = NCI Yeast Anticancer Drug Screen. Data for the CLN2oe strain (AID 163);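 also: 0% = growth of vehicle-only control cultures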; settings: S. cerevisiae CLN2oe strain, stronger effect = higher value
In short: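 Compounds are applied to yeast harbouring a defined cell-cycle control change; reduced growth compared with vehicle-treated controls gives the value.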

[17] = at 5.0 µM (retest, dose inferred, filed as 0.5)
[18] = at 50.0 µM (retest, dose inferred, filed as 5.0)

Measured: growth inhibition

O=C(O)c1ccc2cc(Cl)c3ccccc3c2c1
inactive: [1]; [17] 1% | [1]; at 11.0 µM 25% | [1]; at 33.0 µM 44% | [1]; at 100.0 µM 54% | [2]; [17] 35% | [3]; [17] 30% | [4]; at 1.2 µM -4% | [4]; at 3.7 µM 1% | [4]; [17] 17% | [4]; at 11.0 µM 17% | [4]; at 33.0 µM 31% | [4]; at 100.0 µM 30% | [5]; at 1.2 µM -3% | [5]; at 3.7 µM 0% | [5]; at 11.0 µM 15% | [5]; at 33.0 µM 42% | [5]; at 100.0 µM 56% | [6]; at 1.2 µM 0% | [6]; at 3.7 µM 4% | [6]; at 11.0 µM 26% | [6]; at 33.0 µM 49% | [6]; at 100.0 µM 66% | [7]; at 1.2 µM 0% | [7]; at 3.7 µM 8% | [7]; at 11.0 µM 29% | [7]; at 33.0 µM 53% | [7]; at 100.0 µM 68% | [8]; [17] 58% | [9]; at 1.2 µM 2% | [9]; at 3.7 µM 3% | [9]; at 11.0 µM 19% | [9]; at 33.0 µM 39% | [9]; at 100.0 µM 55%
active: [1]; [18] 89% | [1]; at 50.0 µM 94% | [2]; [18] 93% | [2]; at 50.0 µM 93.9% | [3]; [18] 92% | [3]; at 50.0 µM 92.8% | [4]; [18] 86% | [4]; at 50.0 µM 91.4% | [8]; [18] 93% | [8]; at 50.0 µM 94.8%

CC(=O)O/N=C1C=C/C(=C(/C#N)c2ccccc2)C=C/1C
active: [10]; at 33.0 µM 99% | [10]; at 100.0 µM 96% | [11]; at 33.0 µM 99% | [11]; at 100.0 µM 97% | [12]; at 3.7 µM 81% | [12]; at 11.0 µM 95% | [12]; at 33.0 µM 97% | [12]; at 100.0 µM 94% | [13]; at 11.0 µM 75% | [13]; at 33.0 µM 99% | [13]; at 100.0 µM 96% | [14]; at 33.0 µM 98% | [14]; [18] 98% | [14]; at 50.0 µM 99.5% | [14]; at 100.0 µM 94% | [15]; at 33.0 µM 99% | [15]; at 100.0 µM 96% | [2]; [17] 77% | [2]; [18] 99% | [2]; at 50.0 µM 99.2% | [3]; [18] 98% | [3]; at 50.0 µM 99% | [4]; at 33.0 µM 99% | [4]; [18] 99% | [4]; at 50.0 µM 99.5% | [4]; at 100.0 µM 91% | [5]; at 33.0 µM 99% | [5]; at 100.0 µM 96% | [6]; at 33.0 µM 99% | [6]; at 100.0 µM 95% | [7]; at 11.0 µM 94% | [7]; at 33.0 µM 99% | [7]; at 100.0 µM 95% | [8]; [18] 98% | [8]; at 50.0 µM 98.8% | [9]; at 33.0 µM 99% | [9]; at 100.0 µM 95%
inactive: [10]; at 1.2 µM 6% | [10]; at 3.7 µM 15% | [10]; at 11.0 µM 63% | [11]; at 1.2 µM 3% | [11]; at 3.7 µM 5% | [11]; at 11.0 µM 24% | [12]; at 1.2 µM 43% | [13]; at 1.2 µM 2% | [13]; at 3.7 µM 6% | [14]; at 1.2 µM 5% | [14]; at 3.7 µM 10% | [14]; [17] 41% | [14]; at 11.0 µM 37% | [15]; at 1.2 µM 1% | [15]; at 3.7 µM 7% | [15]; at 11.0 µM 25% | [3]; [17] 4% | [4]; at 1.2 µM -8% | [4]; at 3.7 µM -11% | [4]; [17] 0% | [4]; at 11.0 µM 4% | [5]; at 1.2 µM 2% | [5]; at 3.7 µM 7% | [5]; at 11.0 µM 65% | [6]; at 1.2 µM 3% | [6]; at 3.7 µM 8% | [6]; at 11.0 µM 53% | [7]; at 1.2 µM 21% | [7]; at 3.7 µM 54% | [8]; [17] 49% | [9]; at 1.2 µM 12% | [9]; at 3.7 µM 26% | [9]; at 11.0 µM 56%

Cc1ccc(NC(Nc2ccc(C)cc2C)=C(C(Cl)=C(Cl)Cl)[N+](=O)[O-])c(C)c1
active: [10]; at 11.0 µM 78% | [10]; at 33.0 µM 99% | [10]; at 100.0 µM 94% | [11]; at 33.0 µM 99% | [11]; at 100.0 µM 96% | [12]; at 100.0 µM 71% | [14]; [17] 90% | [14]; at 11.0 µM 72% | [14]; at 33.0 µM 99% | [14]; [18] 98% | [14]; at 50.0 µM 98% | [14]; at 100.0 µM 92% | [1]; [17] 74% | [1]; at 33.0 µM 99% | [1]; [18] 98% | [1]; at 50.0 µM 98.8% | [1]; at 100.0 µM 94% | [15]; at 33.0 µM 99% | [15]; at 100.0 µM 94% | [2]; [17] 94% | [2]; [18] 99% | [2]; at 50.0 µM 98.9% | [16]; at 33.0 µM 99% | [16]; at 100.0 µM 94% | [3]; [18] 98% | [3]; at 50.0 µM 98.7% | [4]; at 33.0 µM 99% | [4]; [18] 98% | [4]; at 50.0 µM 98.3% | [4]; at 100.0 µM 91% | [5]; at 33.0 µM 99% | [5]; at 100.0 µM 94% | [6]; at 33.0 µM 99% | [6]; at 100.0 µM 94% | [7]; at 11.0 µM 70% | [7]; at 33.0 µM 99% | [7]; at 100.0 µM 93% | [8]; [17] 96% | [8]; [18] 98% | [8]; at 50.0 µM 98.3% | [9]; at 11.0 µM 72% | [9]; at 33.0 µM 99% | [9]; at 100.0 µM 92%
inactive: [10]; at 1.2 µM 4% | [10]; at 3.7 µM 10% | [11]; at 1.2 µM 2% | [11]; at 3.7 µM 3% | [11]; at 11.0 µM 34% | [12]; at 1.2 µM 8% | [12]; at 3.7 µM 10% | [12]; at 11.0 µM 19% | [12]; at 33.0 µM 38% | [14]; at 1.2 µM 1% | [14]; at 3.7 µM 4% | [1]; at 1.2 µM 0% | [1]; at 3.7 µM 5% | [1]; at 11.0 µM 49% | [15]; at 1.2 µM 2% | [15]; at 3.7 µM 2% | [15]; at 11.0 µM 25% | [16]; at 1.2 µM -3% | [16]; at 3.7 µM -1% | [16]; at 11.0 µM 48% | [3]; [17] 27% | [4]; at 1.2 µM -2% | [4]; at 3.7 µM -4% | [4]; [17] 67% | [4]; at 11.0 µM 30% | [5]; at 1.2 µM 2% | [5]; at 3.7 µM 4% | [5]; at 11.0 µM 47% | [6]; at 1.2 µM 1% | [6]; at 3.7 µM 5% | [6]; at 11.0 µM 35% | [7]; at 1.2 µM 1% | [7]; at 3.7 µM 11% | [9]; at 1.2 µM 2% | [9]; at 3.7 µM 7%
